Measured values published in publication PMC11006913.
Changes are numbered by the printed parent chain.

Key:
Assay in all cases: PBM; 200 nM protein, PBS
Details in all cases: dsDNA, one strand shown
SIX6 [1] = biological target: T1, SIX6 (Homo sapiens, UniProt O95475 114-200, L167I)
T1 sequence: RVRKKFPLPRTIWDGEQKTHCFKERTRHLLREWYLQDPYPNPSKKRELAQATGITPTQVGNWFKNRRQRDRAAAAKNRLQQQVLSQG

SIX6 [2] = biological target: T2, SIX6 (Homo sapiens, UniProt O95475 114-200, L143V)
T2 sequence: T1 sequence with L30V, I54L

SIX6 [3] = biological target: T3, SIX6 (Homo sapiens, UniProt O95475 114-200, H141N)
T3 sequence: T1 sequence with H28N, I54L

SIX6 [4] = biological target: T4, SIX6 (Homo sapiens, UniProt O95475 114-200, T165P)
T4 sequence: T1 sequence with T52P, I54L

SIX6 [5] = biological target: T5, SIX6 (Homo sapiens, UniProt O95475 114-200, L167M)
T5 sequence: T1 sequence with I54M

SIX6 [6] = biological target: T6, SIX6 (Homo sapiens, UniProt O95475 114-200, L143M)
T6 sequence: T1 sequence with L30M, I54L

SIX6 [7] = biological target: T7, SIX6 (Homo sapiens, UniProt O95475 114-200, L143I)
T7 sequence: T1 sequence with L30I, I54L

SIX6 [8] = biological target: T8, SIX6 (Homo sapiens, UniProt O95475 114-200, T165G)
T8 sequence: T1 sequence with T52G, I54L

SIX6 [9] = biological target: T9, SIX6 (Homo sapiens, UniProt O95475 114-200, T139Q)
T9 sequence: T1 sequence with T26Q, I54L

SIX6 [10] = biological target: T10, SIX6 (Homo sapiens, UniProt O95475 114-200, T165A)
T10 sequence: T1 sequence with T52A, I54L

SIX6 [11] = biological target: T11, SIX6 (Homo sapiens, UniProt O95475 114-200, L167V)
T11 sequence: T1 sequence with I54V

SIX6 [12] = biological target: T12, SIX6 (Homo sapiens, UniProt O95475 114-200)
T12 sequence: T1 sequence with I54L

SIX6 [13] = biological target: T13, SIX6 (Homo sapiens, UniProt O95475 114-200, T165I)
T13 sequence: T1 sequence with T52I, I54L

Row | Sequence | binding signal (SIX6 [1]) | binding signal (SIX6 [2]) | binding signal (SIX6 [3]) | binding signal (SIX6 [4]) | binding signal (SIX6 [5]) | binding signal (SIX6 [6]) | binding signal (SIX6 [7]) | binding signal (SIX6 [8]) | binding signal (SIX6 [9]) | binding signal (SIX6 [10]) | binding signal (SIX6 [11]) | binding signal (SIX6 [12]) | binding signal (SIX6 [13])
1 | GAAAGCGC | 8.91 upbm affinity estimate (log intensity, higher = more binding, comparable within an allelic series) | 8.99 upbm affinity estimate (log intensity, higher = more binding, comparable within an allelic series) | 8.85 upbm affinity estimate (log intensity, higher = more binding, comparable within an allelic series) | 9.04 upbm affinity estimate (log intensity, higher = more binding, comparable within an allelic series) | 8.97 upbm affinity estimate (log intensity, higher = more binding, comparable within an allelic series) | 8.96 upbm affinity estimate (log intensity, higher = more binding, comparable within an allelic series) | 8.97 upbm affinity estimate (log intensity, higher = more binding, comparable within an allelic series) | 9 upbm affinity estimate (log intensity, higher = more binding, comparable within an allelic series) | 9 upbm affinity estimate (log intensity, higher = more binding, comparable within an allelic series) | 9.02 upbm affinity estimate (log intensity, higher = more binding, comparable within an allelic series) | 8.93 upbm affinity estimate (log intensity, higher = more binding, comparable within an allelic series) | 8.96 upbm affinity estimate (log intensity, higher = more binding, comparable within an allelic series) | 8.97 upbm affinity estimate (log intensity, higher = more binding, comparable within an allelic series)
2 | ACGGGCGG | 8.9 upbm affinity estimate (log intensity, higher = more binding, comparable within an allelic series) | 8.8 upbm affinity estimate (log intensity, higher = more binding, comparable within an allelic series) | 8.96 upbm affinity estimate (log intensity, higher = more binding, comparable within an allelic series) | 8.88 upbm affinity estimate (log intensity, higher = more binding, comparable within an allelic series) | 8.9 upbm affinity estimate (log intensity, higher = more binding, comparable within an allelic series) | 8.96 upbm affinity estimate (log intensity, higher = more binding, comparable within an allelic series) | 8.91 upbm affinity estimate (log intensity, higher = more binding, comparable within an allelic series) | 9.03 upbm affinity estimate (log intensity, higher = more binding, comparable within an allelic series) | 9.17 upbm affinity estimate (log intensity, higher = more binding, comparable within an allelic series) | 9.02 upbm affinity estimate (log intensity, higher = more binding, comparable within an allelic series) | 8.77 upbm affinity estimate (log intensity, higher = more binding, comparable within an allelic series) | 8.94 upbm affinity estimate (log intensity, higher = more binding, comparable within an allelic series) | 8.98 upbm affinity estimate (log intensity, higher = more binding, comparable within an allelic series)
3 | GGCCGGAA | 9.02 upbm affinity estimate (log intensity, higher = more binding, comparable within an allelic series) | 8.91 upbm affinity estimate (log intensity, higher = more binding, comparable within an allelic series) | 8.94 upbm affinity estimate (log intensity, higher = more binding, comparable within an allelic series) | 9.01 upbm affinity estimate (log intensity, higher = more binding, comparable within an allelic series) | 8.98 upbm affinity estimate (log intensity, higher = more binding, comparable within an allelic series) | 9 upbm affinity estimate (log intensity, higher = more binding, comparable within an allelic series) | 8.95 upbm affinity estimate (log intensity, higher = more binding, comparable within an allelic series) | 8.98 upbm affinity estimate (log intensity, higher = more binding, comparable within an allelic series) | 9.04 upbm affinity estimate (log intensity, higher = more binding, comparable within an allelic series) | 8.94 upbm affinity estimate (log intensity, higher = more binding, comparable within an allelic series) | 9.02 upbm affinity estimate (log intensity, higher = more binding, comparable within an allelic series) | 8.92 upbm affinity estimate (log intensity, higher = more binding, comparable within an allelic series) | 8.95 upbm affinity estimate (log intensity, higher = more binding, comparable within an allelic series)
4 | AGTATCAC | 11.3 upbm affinity estimate (log intensity, higher = more binding, comparable within an allelic series) | 10.3 upbm affinity estimate (log intensity, higher = more binding, comparable within an allelic series) | 11.2 upbm affinity estimate (log intensity, higher = more binding, comparable within an allelic series) | 9.74 upbm affinity estimate (log intensity, higher = more binding, comparable within an allelic series) | 10.6 upbm affinity estimate (log intensity, higher = more binding, comparable within an allelic series) | 11 upbm affinity estimate (log intensity, higher = more binding, comparable within an allelic series) | 10.3 upbm affinity estimate (log intensity, higher = more binding, comparable within an allelic series) | 11.3 upbm affinity estimate (log intensity, higher = more binding, comparable within an allelic series) | 11.3 upbm affinity estimate (log intensity, higher = more binding, comparable within an allelic series) | 11.3 upbm affinity estimate (log intensity, higher = more binding, comparable within an allelic series) | 11 upbm affinity estimate (log intensity, higher = more binding, comparable within an allelic series) | 11 upbm affinity estimate (log intensity, higher = more binding, comparable within an allelic series) | 11 upbm affinity estimate (log intensity, higher = more binding, comparable within an allelic series)
